According to PubChem BioAssay (NCI):
This is part of a sample that, as a whole, favours compounds with a hit. Of some 79,000 tested, about 15% had one in any assay. Activity calls are given as the source filed them. No stated cut-off is given here; in the data, active means growth inhibition above about 70%; inactive means the rest.

Tests used:
[1] = NCI Yeast Anticancer Drug Screen. Data for the rad50 strain (AID 155);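 further: 0% = growth of vehicle-only cultures of the same strain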; settings: S. cerevisiae rad50 strain growth inhibition; at 50.0 µM; active compounds read high
Outline: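 A DNA repair-deficient yeast mutant serves as the test organism; compound-induced growth inhibition is calculated against vehicle-treated cells.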

[2] = NCI Yeast Anticancer Drug Screen. Data for the mec2-1 strain (AID 157); settings: S. cerevisiae mec2-1 strain, at 50.0 µM, active compounds read high
Outline: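 mec2-1 yeast strain, carrying an alteration in DNA damage repair or cell cycle control, was exposed to compounds; growth inhibition was measured relative to vehicle-treated controls.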

[3] = NCI Yeast Anticancer Drug Screen. Data for the sgs1 mgt1 strain (AID 161);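 further: 0% = growth of cultures given vehicle only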; settings: S. cerevisiae sgs1 mgt1 strain, at 50.0 µM, active compounds read high
Outline: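 Compounds are added to genetically altered yeast, and growth is compared with cultures given vehicle alone to give percent inhibition.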

[4] = NCI Yeast Anticancer Drug Screen. Data for the cln2 rad14 strain (AID 165);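 further: 0% = growth equal to vehicle treated cultures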; settings: S. cerevisiae cln2 rad14 strain, at 50.0 µM, active compounds read high
Outline: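 Yeast carrying cln2 and rad14 alterations (cell cycle control and DNA damage repair) were exposed to compounds. Growth inhibition was measured against vehicle-treated controls.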

[5] = NCI Yeast Anticancer Drug Screen. Data for the bub3 strain (AID 167); settings: S. cerevisiae bub3 mutant strain, at 50.0 µM, active compounds read high
Outline: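 Inhibition values come from growth of compound-treated mutant yeast normalised to vehicle-treated controls.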

[6] = NCI Yeast Anticancer Drug Screen. Data for the mlh1 rad18 strain (AID 175); settings: S. cerevisiae mlh1 rad18 strain growth inhibition; at 50.0 µM; active compounds read high
Outline: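 Growth inhibition of the yeast strain was measured after compound exposure and expressed relative to vehicle-treated controls. The strain carries defined defects in DNA damage repair.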

Measured: growth inhibition

O=C1CSCCO1
inactive: [1] -7.3% | [2] -27.4% | [3] -3.6% | [4] -37% | [5] 1.05% | [6] -7%

Cc1cccc(C(=O)O)n1.[Cu+2]
inactive: [1] -20.6% | [2] 7.6% | [3] -19.4% | [4] -69.9% | [5] -27.6% | [6] -11.6%

O=C(O)C(c1ccccc1)S(=O)(=O)c1ccccc1 (centres undefined)
inactive: [1] 3.55% | [2] -7% | [3] 8.85% | [4] -16.7% | [5] -11.5% | [6] 5.95%

CN1N=C(c2ccncc2)OC1c1ccc(C(F)(F)F)cc1 (centres undefined)
inactive: [1] 13.9% | [2] -20.6% | [3] 1.35% | [4] 11.3% | [5] -19.6% | [6] -12.5%

Cc1ccc2[nH]c(=O)[nH]c2c1
inactive: [1] -13.6% | [2] -6.2% | [3] -0.25% | [4] -5.3% | [5] 2.15% | [6] -22.4%

O=C(Nc1ccc(S(=O)(=O)N2CCCCC2)cc1)OC1CCCCC1
inactive: [1] 16.4% | [2] 3.75% | [3] -4.2% | [4] 23.6% | [5] 30.9% | [6] -5.45%

CC(=O)Nc1ccc(S(=O)(=O)Nc2c(N)[nH]c(=S)[nH]c2=O)cc1
inactive: [1] 14% | [2] 3.9% | [3] 1.25% | [4] -3.75% | [5] 9.5% | [6] 9.45%

O=[N+]([O-])c1cc2c3ccccc3c([N+](=O)[O-])cc2c2ccccc12
inactive: [1] -10.2% | [2] -14.8% | [3] -8.6% | [4] -15.2% | [5] -10.5% | [6] 10.7%

OCC(O)c1ccccn1 (centres undefined)
inactive: [1] 5.5% | [2] -18.8% | [3] 6.65% | [4] -1.45% | [5] 2.55% | [6] 6.2%

COCC(=O)c1ccccc1
inactive: [1] 14.3% | [2] 1.7% | [3] 5.3% | [4] 6% | [5] -0.65% | [6] 32.9%

Nc1cccc2c1C(=O)c1c(N)cccc1C2=O
active: [1] 99.3% | [2] 99.4% | [3] 94.7% | [4] 98.7% | [5] 99.2% | [6] 99.1%

Cc1cccnc1C
inactive: [1] 16.9% | [2] -7.25% | [3] -16.2% | [4] 24.4% | [5] 14.4% | [6] 7.85%

N#CC(F)(F)C(F)(F)C(F)(F)C(F)(F)C(F)(F)C(F)(F)C(F)(F)F
inactive: [1] 33.5% | [2] -18.8% | [3] -11.2% | [4] -21.8% | [5] -15.3% | [6] -4.6%

CC(C)CN(CC(=O)Nc1cccc(Cl)c1)CC(C)C
inactive: [1] -4.35% | [2] 11.9% | [3] 4.15% | [4] -17.9% | [5] 5.25% | [6] 2.1%

COc1cc(O)c2c(c1)C(=O)c1cc3c(c(O)c1C2=O)C(O)C(OC)C(C)(O)C3O (centres undefined)
active: [1] 72.5% | [3] 72%
inactive: [2] 54.3% | [4] 42.6% | [5] 64.8% | [6] 68.2%

CC(C)(CCc1nc2ccccc2[nH]1)C(=O)O
inactive: [1] -18.1% | [2] -6.35% | [3] -1.35% | [4] -10% | [5] 1.05% | [6] -3.85%

CCCCCCCCCCCC(=O)OCCS(=O)(=O)CCOC(=O)CCCCCCCCCCC
inactive: [1] 30% | [2] 4.35% | [3] -1.2% | [4] -23.9% | [5] 15.4% | [6] 22.2%

Nc1ccn(C2OC(COC(=O)C34CC5CC(CC(C5)C3)C4)C(O)C2O)c(=O)n1 (centres undefined)
inactive: [1] -14.5% | [2] 0.4% | [3] -35.5% | [4] -2.4% | [5] -31.2% | [6] 6.3%

COc1ccc2[nH]c(Br)c(CCNC(C)=O)c2c1
inactive: [1] -25.6% | [2] -7.4% | [3] -16.9% | [4] 1.9% | [5] -4.55% | [6] -31.9%

CC(=O)O[C@]1(C(C)=O)CC[C@H]2[C@@H]3C[C@H](C)C4=CC(=O)C=C[C@]4(C)[C@@]3(F)[C@@H](O)C[C@@]21C
inactive: [1] 3.25% | [2] -35.4% | [3] -10.9% | [4] -15.4% | [5] -16.9% | [6] 20.8%

O=C(O)/C=C\c1ccc(OC(=O)c2ccccc2)cc1
inactive: [1] -1.1% | [2] -12.6% | [3] -21% | [4] -24.6% | [5] -4.95% | [6] 33.1%

C/C(=N\N=C(\Cc1ccccc1)c1ccccc1)c1ccccc1
inactive: [1] 1.7% | [2] 3.95% | [3] -11.6% | [4] -25.2% | [5] -1.65% | [6] 2.8%

CC(C)n1c(=O)nc(-c2ccccc2)c2cc3c(cc21)OCO3
inactive: [1] 27.3% | [2] 18.8% | [3] 51.4% | [4] 7% | [5] 47.9% | [6] 8.65%

O=C1NC(c2ccccc2)(c2ccccc2)C(=O)N1CCCCCCN1C(=O)NC(c2ccccc2)(c2ccccc2)C1=O
inactive: [1] 8.35% | [2] 3.45% | [3] 4% | [4] 0.25% | [5] -7.15% | [6] 18.2%

COc1cc(NS(=O)(=O)c2ccc(N)cc2)nc(OC)n1
inactive: [1] -28.3% | [2] -11.3% | [3] -11.1% | [4] -60.2% | [5] -22.6% | [6] -3.9%

CC(C)(NC(=O)c1ccccc1)NC(=O)c1ccccc1
inactive: [1] 5.35% | [2] -10.1% | [3] -5.8% | [4] -38.2% | [5] 5.55% | [6] -6.35%

Cc1ccc(SCC(CF)OCn2cc(F)c(=O)[nH]c2=O)cc1 (centres undefined)
inactive: [1] -7.85% | [2] -13% | [3] -12.2% | [4] -22.2% | [5] 1.95% | [6] -8.05%

Nc1ccccc1SC1CCCCC1O (centres undefined)
inactive: [1] -4.9% | [2] 2.2% | [3] -5.3% | [4] -8.2% | [5] 3.75% | [6] -7.15%

CC(=O)Nc1ccc(C(=O)NN2C(=O)CSC2c2ccc(O)cc2)cc1 (centres undefined)
inactive: [1] -36% | [2] -36.1% | [3] -44.5% | [4] -15.7% | [5] -30.2% | [6] -49.7%

O=C(OCc1ccccc1CN1CCCC1)c1ccc([N+](=O)[O-])cc1Cl
inactive: [1] -13% | [2] -15.8% | [3] -13.7% | [4] -52.7% | [5] -0.9% | [6] -54.8%

CCOC(=O)C(=CNc1ccc(N(CC)CC)cc1)C(=O)OCC
inactive: [1] -12.7% | [2] -7.85% | [3] -8% | [4] 47.6% | [5] 8.3% | [6] 0.35%

OC(Cc1ccccc1)c1ccccc1 (centres undefined)
inactive: [1] -21.9% | [2] -19.8% | [3] -24.8% | [4] 16.2% | [5] -5.15% | [6] 1.5%

CCOC1=C([N+](=O)[O-])C(c2ccccc2)NC1=O (centres undefined)
inactive: [1] 10.8% | [2] -0.6% | [3] -3% | [4] 15.1% | [5] -35.3% | [6] 11.7%

O=C(O)CC1CC(=O)OC1(c1ccccc1)c1ccccc1 (centres undefined)
inactive: [1] 18% | [2] 11.6% | [3] 20.9% | [4] 2.8% | [5] 8.15% | [6] 6.45%

Cn1c(=O)oc2cc(C(=O)CN3CCN(Cc4ccc5c(c4)OCO5)CC3)c(Cl)cc21
inactive: [1] 29.5% | [2] 26.4% | [3] 61.8% | [4] 26.1% | [5] 53.4% | [6] 23.1%

CCOc1c(Cc2ccccc2)c(=O)n2c3ccccc3n(CC)c2c1C#N
inactive: [1] -4.75% | [2] -6.05% | [3] 0.25% | [4] -11.8% | [5] -29.9% | [6] -10.8%

CN=NNc1ccc(C#N)cc1
inactive: [1] 7.3% | [2] 1.4% | [3] -1.85% | [4] -14.1% | [5] -6.65% | [6] 5.5%

N#Cc1nc(-c2cc([N+](=O)[O-])cc([N+](=O)[O-])c2)oc1N
inactive: [1] -14.6% | [2] -10.6% | [3] -4.7% | [4] 1.8% | [5] 0.05% | [6] -8.6%

CN1N=C(N)c2cn(C3OC(COP(=O)(O)O)C(O)C3O)c3ncnc1c23 (centres undefined)
inactive: [1] -16.2% | [2] 1.2% | [3] 4.7% | [4] -22.8% | [5] 11.3% | [6] -9.05%
